Eight molecules from ChEMBL document CHEMBL3988442, “University of Dundee, Small-Polar-MMV Screening Library” (2021) can be followed below.

For some of these results: Entries with a potency or affinity are not part of this list.

Holding throughout (set-up): scale not given: direction of the effect not stated beside the values
Assay [1] concerns the target Protein translocase subunit SecA (Escherichia coli (strain K12)) (UniProt P10408). As to the kind of experiment: Assay to Identify E. coli SecA ATPase Inhibitors. Type of assay: functional. Conditions: 30 µM.
Assay [2] addresses T1, Ubiquitin-activating enzyme e1, putative (Leishmania donovani (strain BPK282A1)) (UniProt E9BSI1).
T1 sequence (whole entry): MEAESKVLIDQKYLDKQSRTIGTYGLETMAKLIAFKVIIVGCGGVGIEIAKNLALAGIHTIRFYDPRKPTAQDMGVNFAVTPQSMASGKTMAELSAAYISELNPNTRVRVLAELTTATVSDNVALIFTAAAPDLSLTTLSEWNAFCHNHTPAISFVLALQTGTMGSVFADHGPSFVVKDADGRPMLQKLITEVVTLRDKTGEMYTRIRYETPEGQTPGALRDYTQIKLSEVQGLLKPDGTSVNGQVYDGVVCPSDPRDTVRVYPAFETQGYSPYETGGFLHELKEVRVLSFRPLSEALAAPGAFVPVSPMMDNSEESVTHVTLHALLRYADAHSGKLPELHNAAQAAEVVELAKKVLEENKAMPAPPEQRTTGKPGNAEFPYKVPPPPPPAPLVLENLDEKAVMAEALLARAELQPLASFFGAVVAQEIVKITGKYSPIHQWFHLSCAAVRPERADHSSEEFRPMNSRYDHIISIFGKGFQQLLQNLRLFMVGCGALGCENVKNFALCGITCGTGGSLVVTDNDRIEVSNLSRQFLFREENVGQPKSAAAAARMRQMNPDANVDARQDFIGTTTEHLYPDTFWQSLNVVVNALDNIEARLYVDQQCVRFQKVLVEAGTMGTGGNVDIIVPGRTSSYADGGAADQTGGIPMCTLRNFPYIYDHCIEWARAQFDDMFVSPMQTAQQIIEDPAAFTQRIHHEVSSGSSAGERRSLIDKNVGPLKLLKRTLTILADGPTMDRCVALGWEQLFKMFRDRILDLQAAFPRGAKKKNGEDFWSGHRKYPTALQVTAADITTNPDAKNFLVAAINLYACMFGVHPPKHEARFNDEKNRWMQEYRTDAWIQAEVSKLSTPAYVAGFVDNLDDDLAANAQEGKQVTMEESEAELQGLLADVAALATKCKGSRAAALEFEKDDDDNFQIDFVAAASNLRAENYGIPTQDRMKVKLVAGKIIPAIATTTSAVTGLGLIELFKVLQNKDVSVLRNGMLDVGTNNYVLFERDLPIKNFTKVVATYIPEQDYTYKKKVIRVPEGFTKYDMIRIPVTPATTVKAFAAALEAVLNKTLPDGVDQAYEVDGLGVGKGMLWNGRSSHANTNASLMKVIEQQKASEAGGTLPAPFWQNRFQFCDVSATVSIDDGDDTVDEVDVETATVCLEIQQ
As to the kind of experiment: Leishmania donovani Ubiquitin Activating Enzyme (LdE1). Type of assay: functional. The note with it: 30 µM.

Assay [3] deals with AMP-activated protein kinase, AMPK (Homo sapiens) (UniProt P54646+O43741+P54619+Q9UGJ0+Q9Y478+Q13131+Q9UGI9). As to the kind of experiment: AMP-dependent Kinase enzyme assay. An in vitro enzyme assay that detects ADP turnover that is directly proportional to AMPK activity. This uses naive AMPK that is activated during the assay with MK-8722. Type of assay: functional. The note with it: 30 µM.

The target of assay [4] is Sialic acid-binding Ig-like lectin 9 (Homo sapiens) (UniProt Q9Y336). As to the kind of experiment: Hs-Siglec9 ALPHAscreen SOP 20170721. Conditions: 10 µM.
Sialic acid-binding Ig-like lectin 9 (Homo sapiens), sequence (Q9Y336 whole entry): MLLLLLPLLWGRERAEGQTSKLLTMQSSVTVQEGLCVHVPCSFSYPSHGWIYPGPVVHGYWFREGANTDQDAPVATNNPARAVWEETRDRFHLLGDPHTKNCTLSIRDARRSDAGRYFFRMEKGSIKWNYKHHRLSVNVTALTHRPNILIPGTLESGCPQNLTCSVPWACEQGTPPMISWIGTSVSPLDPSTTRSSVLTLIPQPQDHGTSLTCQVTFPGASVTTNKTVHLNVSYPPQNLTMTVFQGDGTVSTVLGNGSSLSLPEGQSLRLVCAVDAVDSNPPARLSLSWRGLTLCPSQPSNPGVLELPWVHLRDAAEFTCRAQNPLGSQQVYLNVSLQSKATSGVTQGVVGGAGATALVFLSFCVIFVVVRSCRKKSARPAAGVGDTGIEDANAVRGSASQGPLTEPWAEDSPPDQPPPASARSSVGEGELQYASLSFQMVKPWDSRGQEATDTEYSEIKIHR
For a further assay, the system named is Trypanosoma cruzi. As to the kind of experiment: Trypanosoma cruzi phosphomannomutase and mannose-1-phosphate guanylyltransferase assay. The assay is classed as functional. Conditions: 10 µM.
Assay [5] deals with T2, Arginase-2, mitochondrial (Homo sapiens) (UniProt P78540).
T2 sequence (whole entry): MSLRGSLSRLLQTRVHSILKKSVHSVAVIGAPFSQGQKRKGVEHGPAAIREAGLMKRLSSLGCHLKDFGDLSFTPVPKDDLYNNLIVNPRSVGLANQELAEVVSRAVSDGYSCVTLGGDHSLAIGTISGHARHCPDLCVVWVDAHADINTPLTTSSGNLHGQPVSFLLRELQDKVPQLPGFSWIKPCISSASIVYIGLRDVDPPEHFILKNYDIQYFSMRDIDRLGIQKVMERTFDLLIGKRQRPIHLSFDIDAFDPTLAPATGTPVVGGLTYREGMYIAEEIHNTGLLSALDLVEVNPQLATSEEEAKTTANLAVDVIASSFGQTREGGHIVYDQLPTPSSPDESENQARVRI
As to the kind of experiment: in vitro enzyme assay to detect the production of urea directly proportional to the activity of Arginase II. Further: in the data most compounds retested in dose-response had high values. The assay is classed as functional. Conditions: 33.3 µM.

The target in assay [6] is T3, Proteasome subunit beta (Trypanosoma cruzi) (UniProt O96673).
T3 sequence (whole entry): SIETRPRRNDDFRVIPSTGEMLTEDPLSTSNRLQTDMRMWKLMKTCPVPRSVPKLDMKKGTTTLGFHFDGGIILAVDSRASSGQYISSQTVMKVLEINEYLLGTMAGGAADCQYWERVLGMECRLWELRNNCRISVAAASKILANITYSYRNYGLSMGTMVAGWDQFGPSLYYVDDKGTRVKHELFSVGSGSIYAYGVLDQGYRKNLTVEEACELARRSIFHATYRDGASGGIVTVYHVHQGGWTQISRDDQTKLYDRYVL
As to the kind of experiment: Trypanosoma cruzi proteasome chymotrypsin-like activity (TcProtChymo) assay. Further: in the data most compounds retested in dose-response had high values. Type of assay: functional. Conditions: 9.37 µM.

The next assay is filed under the species Homo sapiens. As to the kind of experiment: To identify inhibition of the IFN signalling (Jak-Stat) pathway via expression of an eGFP reporter gene under the control of an IFN-stimulated response element (ISRE) containing MxA promoter. The assay is classed as functional. The note with it: 30 µM. In general terms: In a reporter assay the amount or activity of a reporter protein is the signal.

Assay [7] concerns the target T4, Tyrosyl-tRNA synthetase, putative (Trypanosoma cruzi (strain CL Brener)) (UniProt Q4DSP6).
T4 sequence (whole entry): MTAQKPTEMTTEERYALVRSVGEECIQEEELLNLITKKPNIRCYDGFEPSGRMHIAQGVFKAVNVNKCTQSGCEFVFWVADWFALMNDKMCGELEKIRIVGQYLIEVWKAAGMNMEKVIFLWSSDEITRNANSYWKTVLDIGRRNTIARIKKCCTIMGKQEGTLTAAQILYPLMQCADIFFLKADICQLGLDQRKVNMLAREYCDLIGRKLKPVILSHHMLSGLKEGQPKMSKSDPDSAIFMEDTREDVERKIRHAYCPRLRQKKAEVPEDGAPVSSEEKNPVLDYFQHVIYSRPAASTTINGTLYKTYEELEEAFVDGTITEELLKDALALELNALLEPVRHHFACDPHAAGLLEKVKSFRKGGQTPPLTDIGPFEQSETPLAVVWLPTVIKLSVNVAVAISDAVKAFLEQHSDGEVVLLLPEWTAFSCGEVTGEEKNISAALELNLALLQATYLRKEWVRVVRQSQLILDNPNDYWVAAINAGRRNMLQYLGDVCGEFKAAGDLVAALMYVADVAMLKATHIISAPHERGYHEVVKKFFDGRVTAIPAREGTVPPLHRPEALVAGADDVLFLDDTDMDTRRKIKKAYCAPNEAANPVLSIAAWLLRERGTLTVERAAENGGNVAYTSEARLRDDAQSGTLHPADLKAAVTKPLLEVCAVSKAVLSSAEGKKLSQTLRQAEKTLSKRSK
As to the kind of experiment: Trypanosoma cruzi tyrosyl tRNA synthetase (TcYRS) _High Tyrosine SOP. Further: in the data most compounds retested in dose-response had high values. The assay is classed as functional. The note with it: 30 µM.

The target of assay [8] is T4, Tyrosyl-tRNA synthetase, putative (Trypanosoma cruzi (strain CL Brener)). As to the kind of experiment: Trypanosoma cruzi tyrosyl tRNA synthetase (TcYRS) SOP. Type of assay: functional. Conditions: 30 µM.
Assay [9] concerns the target Chromo domain-containing protein 1 (Saccharomyces cerevisiae (strain ATCC 204508 / S288c) (Baker's yeast)) (UniProt P32657). As to the kind of experiment: ScCHD-1 Enzyme Inhibition Assay. Further: in the data most compounds retested in dose-response had high values. The assay is classed as functional. The note with it: 30 µM.

Protein translocase subunit SecA (Escherichia coli (strain K12)), sequence (P10408 whole entry): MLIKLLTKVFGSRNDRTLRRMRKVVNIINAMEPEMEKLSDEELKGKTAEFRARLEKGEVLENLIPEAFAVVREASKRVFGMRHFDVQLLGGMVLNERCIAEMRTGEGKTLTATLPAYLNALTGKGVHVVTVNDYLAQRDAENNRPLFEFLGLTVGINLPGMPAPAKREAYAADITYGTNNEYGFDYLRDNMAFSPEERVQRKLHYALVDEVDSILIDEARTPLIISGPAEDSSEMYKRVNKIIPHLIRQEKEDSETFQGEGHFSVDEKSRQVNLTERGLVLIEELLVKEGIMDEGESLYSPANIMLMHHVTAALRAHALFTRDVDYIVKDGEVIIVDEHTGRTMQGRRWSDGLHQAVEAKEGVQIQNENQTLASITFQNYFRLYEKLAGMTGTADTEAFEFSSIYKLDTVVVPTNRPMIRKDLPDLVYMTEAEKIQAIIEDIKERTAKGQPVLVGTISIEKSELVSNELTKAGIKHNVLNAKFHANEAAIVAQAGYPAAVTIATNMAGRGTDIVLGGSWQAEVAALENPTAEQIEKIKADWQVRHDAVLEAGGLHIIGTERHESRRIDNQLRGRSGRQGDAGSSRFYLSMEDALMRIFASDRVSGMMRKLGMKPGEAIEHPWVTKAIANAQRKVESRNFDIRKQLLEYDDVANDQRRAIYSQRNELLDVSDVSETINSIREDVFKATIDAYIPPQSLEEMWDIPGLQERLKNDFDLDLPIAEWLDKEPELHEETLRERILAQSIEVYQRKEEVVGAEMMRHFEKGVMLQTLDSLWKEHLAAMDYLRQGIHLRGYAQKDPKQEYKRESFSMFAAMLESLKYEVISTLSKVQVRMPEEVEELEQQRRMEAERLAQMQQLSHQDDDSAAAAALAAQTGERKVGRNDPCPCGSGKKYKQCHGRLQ
Chromo domain-containing protein 1 (Saccharomyces cerevisiae (strain ATCC 204508 / S288c) (Baker's yeast)), sequence (P32657 whole entry, the tested form may be a part): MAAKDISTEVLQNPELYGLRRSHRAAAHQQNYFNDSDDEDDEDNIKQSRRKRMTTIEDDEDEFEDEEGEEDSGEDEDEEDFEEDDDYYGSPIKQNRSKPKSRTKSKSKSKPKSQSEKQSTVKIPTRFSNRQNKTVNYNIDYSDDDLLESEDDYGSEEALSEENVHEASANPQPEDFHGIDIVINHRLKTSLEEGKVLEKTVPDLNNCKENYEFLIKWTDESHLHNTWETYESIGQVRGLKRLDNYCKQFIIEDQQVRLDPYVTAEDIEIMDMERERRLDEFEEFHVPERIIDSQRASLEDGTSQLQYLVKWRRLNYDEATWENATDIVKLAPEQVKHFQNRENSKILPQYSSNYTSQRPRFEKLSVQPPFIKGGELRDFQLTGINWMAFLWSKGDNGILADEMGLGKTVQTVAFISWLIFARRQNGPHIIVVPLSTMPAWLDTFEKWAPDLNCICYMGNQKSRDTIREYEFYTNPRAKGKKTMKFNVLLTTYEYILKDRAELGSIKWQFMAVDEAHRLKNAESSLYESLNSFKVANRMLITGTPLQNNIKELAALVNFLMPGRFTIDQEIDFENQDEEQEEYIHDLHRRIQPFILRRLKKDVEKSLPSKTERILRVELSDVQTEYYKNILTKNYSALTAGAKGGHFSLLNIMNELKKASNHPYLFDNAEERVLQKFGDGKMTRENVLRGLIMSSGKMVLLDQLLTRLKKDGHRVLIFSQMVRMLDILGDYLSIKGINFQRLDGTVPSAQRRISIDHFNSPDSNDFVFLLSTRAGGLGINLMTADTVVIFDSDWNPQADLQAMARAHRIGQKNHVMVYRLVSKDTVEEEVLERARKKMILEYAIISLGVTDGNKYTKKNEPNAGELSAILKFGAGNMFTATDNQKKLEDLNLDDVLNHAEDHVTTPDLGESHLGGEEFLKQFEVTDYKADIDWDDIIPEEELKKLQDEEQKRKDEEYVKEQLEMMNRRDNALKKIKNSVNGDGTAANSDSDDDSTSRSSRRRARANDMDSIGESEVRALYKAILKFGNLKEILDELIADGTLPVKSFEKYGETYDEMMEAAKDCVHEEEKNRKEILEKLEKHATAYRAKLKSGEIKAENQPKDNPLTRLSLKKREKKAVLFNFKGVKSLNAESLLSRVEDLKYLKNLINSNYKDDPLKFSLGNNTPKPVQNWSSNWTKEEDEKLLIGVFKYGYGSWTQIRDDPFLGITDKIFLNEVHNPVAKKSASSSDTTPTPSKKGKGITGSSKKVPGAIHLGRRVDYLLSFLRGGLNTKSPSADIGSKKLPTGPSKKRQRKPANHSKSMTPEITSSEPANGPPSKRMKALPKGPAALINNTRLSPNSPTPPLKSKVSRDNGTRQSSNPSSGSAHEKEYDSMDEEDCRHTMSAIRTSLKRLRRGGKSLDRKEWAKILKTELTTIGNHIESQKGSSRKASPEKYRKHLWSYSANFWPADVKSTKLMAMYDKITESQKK

On to `CC(NC(=O)CCC(=O)c1cccs1)c1nnc2n1CCCCC2` (stereo not drawn), for which the Percent Effect in assay [1] was -1.87%; in [2] it was -2.7%; in [3], -8.57%; in assay [4], -0.426%; with Trypanosoma cruzi, -3.06%; in [5], 5.73%. Besides, the Percent Effect in [6] is -5.39%; in the assay filed under Homo sapiens it was 10%; in assay [7], 3.96%; in assay [8], 13.4%; in assay [9] it was 2.68%.

`Cc1noc(C)c1-c1cccc(CC2CCN(C(=O)CCC(=O)O)C2)n1` (stereo not drawn): the Percent Effect in assay [1] was -2.58%; in assay [2], 6.76%; in [3] it was 5.24%; in assay [4], 4.95%; in the assay with Trypanosoma cruzi, 3.16%; in assay [5] it was 0.696%. Besides, the Percent Effect was 3.28% in assay [6]; -7.92% in the assay filed under Homo sapiens; 1.07% in assay [7]; 3.9% in assay [8]; -9.71% in assay [9].

As to `CC(=O)NCC(=O)N1CCn2cc(CN3CCN(C)CC3)nc2C1`, the Percent Effect was -4.28% in assay [1]; 10.4% in assay [2]; -0.0716% in [3]; 14.9% in assay [4]; 7.57% in the assay with Trypanosoma cruzi; -1.38% in [5]. Besides, the Percent Effect in assay [6] is 6.16%; in the assay filed under Homo sapiens, 9.49%; in [7] it was 8.6%; in assay [8] it was 16.1%; in assay [9], -0.16%.

With `Cc1cc(C(=O)N2CCCC2Cn2nc(C)cc2C)on1` (stereo not drawn), the Percent Effect in assay [1] was -2.76%; in [2], 10.8%; in [3], -7.13%; in assay [4], 13.4%; with Trypanosoma cruzi, 3.87%; in assay [5], -7.62%. In addition, the Percent Effect in [6] is 4.14%; in the assay filed under Homo sapiens, 8.42%; in [7], 5.42%; in assay [8], 18.5%; in assay [9], -8.04%.

For the molecule `CN(Cc1cscn1)C1CCCN(Cc2noc(C3CC3)n2)C1` (stereo not drawn), the Percent Effect is -0.734% in assay [1]; 23.7% in assay [2]; -5.57% in [3]; -10.6% in [4]; 2.33% with Trypanosoma cruzi; 0.36% in assay [5]. The Percent Effect was 12.9% in assay [6]; 0.628% in the assay listed under Homo sapiens; 7.39% in assay [7]; 28.4% in assay [8]; -12.5% in [9].

`CCOCCC(=O)N1CCCC(c2ncc[nH]2)C1` (stereo not drawn): the Percent Effect is -3.07% in assay [1]; 2.74% in [2]; -7.86% in [3]; -2.18% in assay [4]; -5.29% in the assay with Trypanosoma cruzi; 6.36% in [5]. The Percent Effect in assay [6] is 4.97%; in the assay filed under Homo sapiens, 11.3%; in assay [7], 2.15%; in assay [8] it was 7.5%; in assay [9], -0.879%.

In the case of `Cc1nc(CN(C)C2CCN(CC3CCCCC3)C2)no1` (stereo not drawn), the Percent Effect in assay [1] is -3.09%; in [2], 18.9%; in assay [3], -8.63%; in [4] it was 1.46%; in the assay with Trypanosoma cruzi, 4.55%; in assay [5], -7.95%. The Percent Effect is 8.8% in [6]; 10.1% in the assay listed under Homo sapiens; 5.94% in assay [7]; 23.2% in assay [8]; -8.81% in assay [9].

As to `COc1cccc(CCNS(=O)(=O)c2ccc(NC(C)=O)cc2)c1`, the Percent Effect in [1] was -3.33%; in assay [2], 5.26%; in assay [3], 4.42%; in assay [4], -2.24%; in the assay with Trypanosoma cruzi, -4.58%; in assay [5], -8.28%. Further, the Percent Effect in assay [6] is 17%; in the assay listed under Homo sapiens it was 21.2%; in assay [7], 1.06%; in assay [8], 10.4%; in [9], -4.22%.
